Results from PubChem BioAssay (NCATS).
“And” between values parts separate entries of the source, which are not always exact repeats. Equal entries are not always repeated. Inconclusive results are not listed. A number with no mark means an inactive call. The source made the active and inactive calls. Calls come from the whole dose curve; as a rule, active = well fitted curve in the direction sought with a large enough effect; inconclusive = small, poorly fitted or top-dose-only effect, or another doubt; inactive = no such curve, though single readings can be large; an effect the other way counts as inactive or inconclusive.

What was measured:
[1] = molecular target: Cellular tumor antigen p53 (Homo sapiens) (UniProt P04637); experiment: Primary qHTS for small molecule compounds that upregulate eGFP-tagged delta133p53alpha (in N-terminal) cells. (AID 2060322); conditions: NCI-H358 eGFP-delta133p53alpha fluorescence, 24 h; activation: hits give high values; note: nearly all actives have a fitted effect of over 75% in size; note: potency is the fitted concentration of half-maximal effect;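 for activation: cells pre-induced with doxycycline then dosed without doxycycline; series mostly up to about 56 µM; 0% = DMSO vehicle and 100% = reference activator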
In short: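 NCI-H358 cells pre-induced 24 h with 10 ng/ml doxycycline for eGFP-delta133p53alpha, plated dox-free and exposed 24 h at 37C to titrated compounds. Fixed, Hoechst-stained; gated GFP peak intensity by laser scanning cytometry, normalized to DMSO (0%) and 57.5 uM 5-azacytidine (100%).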

[2] = molecular target: Aldehyde dehydrogenase, mitochondrial (Homo sapiens) (UniProt P05091); experiment: qHTS for Inhibitors of the Aldehyde Dehydrogenase Family (ALDH2) Primary screen (AID 2061308);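 note: plate controls were vehicle for no effect and reference inhibitor for full effect; nearly all actives have a fitted effect of over 55% in size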
[3] = molecular target: Retinaldehyde dehydrogenase 3 (Homo sapiens) (UniProt P47895); experiment: qHTS for Inhibitors of the Aldehyde Dehydrogenase Family (ALDH1A3) Primary screen (AID 2061315);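 note: plate controls were DMSO vehicle for no effect and reference inhibitor for full effect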
[4] = molecular target: Aldehyde dehydrogenase 1A1 (Homo sapiens) (UniProt P00352); experiment: qHTS for Inhibitors of the Aldehyde Dehydrogenase Family (ALDH1A1) Confirmatory screens (AID 2061316); note: % is set by controls: 0 for no effect and ±100 for the full control effect; nearly all actives have a fitted effect of over 65% in size
[5] = BET inhibitor-based combinations targeting novel dependencies in MECOM-rearranged (r) AML: SET-2 cell line (AID 2202231); conditions: SET-2 AML cells viability, CellTiter-Glo luminescence, 48 h; viability: hits give low values, concentration not given here; note: nearly all actives have a fitted effect of over 35% in size; note: potency is the fitted concentration of half-maximal effect;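 for viability: plate controls were DMSO treated cells for no effect and wells without cells for full effect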
In short: (§1)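 Viability of cells (500 per well) is scored by luminescent CellTiter-Glo at 48 hr post-dosing. Eleven-point titrations are normalized to DMSO and empty controls and reduced to AUC values.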

[6] = BET inhibitor-based combinations targeting novel dependencies in MECOM-rearranged (r) AML: OCI-AML3 cell line (AID 2202232); conditions: Potency: OCI-AML3 viability; note: nearly all actives have a fitted effect of over 35% in size; note: potency is the fitted concentration of half-maximal effect;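 for viability (% of control): series mostly up to about 46 µM; plate controls were DMSO vehicle wells for no effect and wells without cells for full effect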
In short: as §1

[7] = BET inhibitor-based combinations targeting novel dependencies in MECOM-rearranged (r) AML: MV-4-11 cell line (AID 2202233); note: nearly all actives have a fitted effect of over 45% in size; note: potency is the fitted concentration of half-maximal effect;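 for viability, % of control: plate controls were DMSO for no effect and blank wells for full effect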
In short: (§2)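 Using pin-tool transfer, drugs were added in 11 doses to cells (500/well), incubated 48 hr, and assessed with CellTiter-Glo. Z-AUC is a mean-centring transformation applied separately to each screened line.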

[8] = BET inhibitor-based combinations targeting novel dependencies in MECOM-rearranged (r) AML: HNT-34 cell line (AID 2202234); note: nearly all actives have a fitted effect of over 35% in size; note: potency is the fitted concentration of half-maximal effect;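 for viability (% of control): plate controls were vehicle wells for no effect and cell-free wells for full effect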
In short: as §2

[9] = BET inhibitor-based combinations targeting novel dependencies in MECOM-rearranged (r) AML: UCSD-AML1 cell line (AID 2202235); note: nearly all actives have a fitted effect of over 40% in size; note: potency is the fitted concentration of half-maximal effect;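 for viability (% of control): series mostly up to about 46 µM; plate controls were DMSO vehicle wells for no effect and blank wells for full effect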
In short: as §2

[10] = BET inhibitor-based combinations targeting novel dependencies in MECOM-rearranged (r) AML: AML-191 cell line (AID 2202236; note: nearly all actives have a fitted effect of over 35% in size; note: potency is the fitted concentration of half-maximal effect;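 for viability (% of control): plate controls were vehicle wells for no effect and wells without cells for full effect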)
In short: as §1

[11] = BET inhibitor-based combinations targeting novel dependencies in MECOM-rearranged (r) AML: AML-194 cell line (AID 2202237;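 note: plate controls were vehicle wells for no effect and wells without cells for full effect; nearly all actives have a fitted effect of over 40% in size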)
In short: as §1

Sequence of Cellular tumor antigen p53 (Homo sapiens) (P04637 whole entry, looked up): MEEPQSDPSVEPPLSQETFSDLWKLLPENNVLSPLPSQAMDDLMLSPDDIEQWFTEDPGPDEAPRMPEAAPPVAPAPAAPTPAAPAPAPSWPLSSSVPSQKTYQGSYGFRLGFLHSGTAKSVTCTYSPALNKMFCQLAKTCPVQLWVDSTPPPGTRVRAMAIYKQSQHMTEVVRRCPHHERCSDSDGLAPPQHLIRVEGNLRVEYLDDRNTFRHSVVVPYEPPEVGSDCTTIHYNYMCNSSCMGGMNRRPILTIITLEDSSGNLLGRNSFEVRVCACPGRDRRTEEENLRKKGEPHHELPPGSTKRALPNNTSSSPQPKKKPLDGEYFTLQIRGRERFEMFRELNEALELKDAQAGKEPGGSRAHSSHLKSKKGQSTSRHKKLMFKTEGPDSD

For `CCC(O)C(C)C1CCC(C(C)C(=O)O)O1` (stereo unspecified), the activation [1] was 13.4%, the Potency [2] was “inactive” and the Potency [3] was “inactive”. The Potency [4] was “inactive”.
With `CNC(=O)c1cc(Oc2ccc(NC(=O)Nc3ccc(Cl)c(C(F)(F)F)c3)cc2)ccn1` the activation [1] was 4.11%, the Potency [2] was “inactive” and the Potency [3] was “inactive”. For the same molecule, the Potency [5] was 26300 nM (active), the Potency [6] was 9340 nM (active) and the Potency [7] was 13.2 nM (active). The Potency [8] was 10500 nM (active), the Potency [9] was 18600 nM (active) and the Potency [10] was 14800 nM (active).
In the case of `CN[C@@H](C)[C@H]1[C@H](O)C[C@@]2(C)[C@@H]3CC[C@H]4C(C)(C)[C@@H](NC)CC[C@@]45C[C@@]35CC[C@]12C`, the activation [1] is reported as -17.2% and -1.67%, the activity change, negative = inhibition [2] is reported as 0.631% [at 11.2 µM] and the activity change, negative = inhibition [3] is reported as 0.124% [at 11.2 µM]. It also gave a viability [5] of 106%, a viability (% of control) [6] of 106% [at 8.46 µM] and a viability, % of control [7] of 115% [at 8.46 µM]. For the same molecule, the viability (% of control) [8] was 103% [at 8.46 µM], the viability (% of control) [9] was 111% [at 8.46 µM] and the viability (% of control) [10] was 95.8% [at 8.46 µM].
For `OCc1ccccc1O[C@@H]1O[C@H](CO)[C@@H](O)[C@H](O)[C@H]1O`, the activation [1] was 2.68%, the Potency [2] was “inactive” and the Potency [3] was “inactive”. The viability [5] was 115%, the Potency [6] was “inactive” and the Potency [7] was “inactive”. The Potency [8] was “inactive”, the Potency [9] was “inactive” and the Potency [10] was “inactive”. For the same molecule, the Potency [11] was “inactive”.
With `CN(C)C/C=C/C(=O)Nc1ccc(C(=O)Nc2cccc(Nc3ncc(Cl)c(-c4c[nH]c5ccccc45)n3)c2)cc1` the Potency [1] was 269 nM (active) and 343 nM (active), the Potency [2] was “inactive” and the Potency [3] was “inactive”. The Potency [5] was 662 nM (active), the Potency [6] was 83.3 nM (active) and the Potency [7] was 46.8 nM (active). The Potency [8] was 118 nM (active), the Potency [9] was 132 nM (active) and the Potency [10] was 235 nM (active).
